Counter-ions that a name gives are not always drawn.

In the assay the test system is HL-1. Put plainly: relative cell viability (CellTiter-Glo) vs DMSO control (% of DMSO control); higher = more viable cells. An outline of the steps:
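Plating of HL-1 mouse atrial cardiomyocytes at 1000 cells per well in 384-well plates was done together with compounds at 40, 200, 1000 or 5000 nM in 0.01% DMSO. A day later the cells faced 48 h of 1% O2 and then 24 h of reoxygenation, or matching normoxia. Viability was measured via CellTiter-Glo luminescence and set relative to vehicle-treated control cells.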
For orientation: ATP-based viability assays read luminescence as a measure of living cells.

[1] abbreviates: oxygen condition: hypoxia 48 h (1% O2) + reoxygenation 24 h, 40 nM.
Setting [2] is: oxygen condition: hypoxia 48 h (1% O2) + reoxygenation 24 h, 200 nM.
Setting [3] is: oxygen condition: hypoxia 48 h (1% O2) + reoxygenation 24 h, 1000 nM.
The mark [4] stands for this setting: oxygen condition: hypoxia 48 h (1% O2) + reoxygenation 24 h, 5000 nM.
The mark [5] stands for this setting: oxygen condition: normoxia 72 h, 40 nM.
[6] abbreviates: oxygen condition: normoxia 72 h, 200 nM.
Setting [7] is: oxygen condition: normoxia 72 h, 1000 nM.
[8] abbreviates: oxygen condition: normoxia 72 h, 5000 nM.

For `NC(=O)c1cccnc1` [Nicotinamide], the relative cell viability came to 95.4 under setting [1]; 97.2 under setting [2]; 98.5 under setting [3]; 104 under setting [4]; 96.7 under setting [5]; 103 under setting [6]. Also, the relative cell viability by setting is: under setting [7], 95.5; under setting [8], 102.
With `CNC(=O)c1ccc(N2C(=S)N(c3ccc(C#N)c(C(F)(F)F)c3)C(=O)C2(C)C)cc1F`, the relative cell viability is, setting by setting: under setting [1], 99.6; under setting [2], 103; under setting [3], 51.5; under setting [4], 106; under setting [5], 99.6; under setting [6], 102. The relative cell viability was 106 under setting [7] and 109 under setting [8].
With `CCN(CC)CC#CCOC(=O)C(O)(c1ccccc1)C1CCCCC1` (centres undefined) [Oxybutynin], the relative cell viability is, setting by setting: under setting [1], 97.2; under setting [2], 99.9; under setting [3], 101; under setting [4], 102; under setting [5], 109; under setting [6], 103. For the same molecule, the relative cell viability turned out to be 104 under setting [7] and 101 under setting [8].
With `NS(=O)(=O)c1cc2c(cc1Cl)N=C(CSCc1ccccc1)NS2(=O)=O` [Benzthiazide], the relative cell viability under setting [1] was determined as 103; the relative cell viability under setting [2] is 99.8; the relative cell viability under setting [3] came out at 99.3; the relative cell viability under setting [4] is 107; the relative cell viability under setting [5] was 99.7; the relative cell viability under setting [6] worked out at 93.8. Also, the relative cell viability under setting [7] was determined as 100 and the relative cell viability under setting [8] was determined as 105.
Turning to `Cc1cccc(C)c1OCC(C)N` (centres undefined) [Mexiletine HCl], the relative cell viability is, setting by setting: under setting [1], 108; under setting [2], 105; under setting [3], 104; under setting [4], 121; under setting [5], 103; under setting [6], 105. Besides, the relative cell viability by setting is: under setting [7], 107; under setting [8], 123.
As to `CC1=NN(c2ccc(C)c(C)c2)C(=O)/C1=N\Nc1cccc(-c2cccc(C(=O)O)c2)c1O` [Eltrombopag], the relative cell viability by setting is: under setting [1], 105; under setting [2], 86; under setting [3], 109; under setting [4], 107; under setting [5], 106; under setting [6], 112. The relative cell viability by setting is: under setting [7], 111; under setting [8], 108.
In the case of `CCOC(=O)[C@H](CCc1ccccc1)N[C@@H](C)C(=O)N1C(=O)N(C)C[C@H]1C(=O)O` [Imidapril], the relative cell viability under setting [1] stood at 111; the relative cell viability under setting [2] is 103; the relative cell viability under setting [3] was determined as 99.3; the relative cell viability under setting [4] came to 115; the relative cell viability under setting [5] was found to be 110; the relative cell viability under setting [6] is 103. For the same molecule, the relative cell viability was found to be 104 under setting [7] and 113 under setting [8].
In the case of `CC(C)c1c(C(=O)Nc2ccccc2)c(-c2ccccc2)c(-c2ccc(F)cc2)n1CC[C@@H](O)C[C@@H](O)CC(=O)O` [Atorvastatin calcium], the relative cell viability by setting is: under setting [1], 107; under setting [2], 95.8; under setting [3], 102; under setting [4], 41.7; under setting [5], 96.4; under setting [6], 98.8. The relative cell viability worked out at 81.6 under setting [7] and 19.9 under setting [8].
Turning to `COc1ccc([C@H]2CNC(=O)C2)cc1OC1CCCC1` [S-(+)-Rolipram], the relative cell viability reads like this: under setting [1], 103; under setting [2], 92.3; under setting [3], 89.4; under setting [4], 90.4; under setting [5], 95.6; under setting [6], 101. Besides, the relative cell viability under setting [7] amounted to 98.7 and the relative cell viability under setting [8] worked out at 103.
Take `CC[C@H](C)C(=O)O[C@H]1CCC=C2C=C[C@H](C)[C@H](CC[C@@H]3C[C@@H](O)CC(=O)O3)[C@H]21` [Mevastatin]: the relative cell viability under setting [1] was found to be 112; the relative cell viability under setting [2] came to 101; the relative cell viability under setting [3] came out at 99.3; the relative cell viability under setting [4] was 113; the relative cell viability under setting [5] amounted to 101; the relative cell viability under setting [6] was 105. For the same molecule, the relative cell viability runs as follows: under setting [7], 106; under setting [8], 119.
On to `CC1(C)O[C@@H]2[C@@H](CO[C@@]3(COS(N)(=O)=O)OC(C)(C)O[C@@H]23)O1` [Topiramate], for which the relative cell viability runs as follows: under setting [1], 97.3; under setting [2], 91.8; under setting [3], 108; under setting [4], 100; under setting [5], 104; under setting [6], 107. Moreover, the relative cell viability reads like this: under setting [7], 98; under setting [8], 98.8.
`CC1CC(OC(=O)C(O)c2ccccc2)CC(C)(C)C1` (centres undefined) [Cyclandelate]: the relative cell viability runs as follows: under setting [1], 104; under setting [2], 106; under setting [3], 106; under setting [4], 118; under setting [5], 103; under setting [6], 108. The relative cell viability came to 110 under setting [7] and 115 under setting [8].
For the molecule `[I-].[K+]` [Potassium iodide], the relative cell viability under setting [1] worked out at 103; the relative cell viability under setting [2] worked out at 104; the relative cell viability under setting [3] was determined as 102; the relative cell viability under setting [4] came out at 108; the relative cell viability under setting [5] amounted to 106; the relative cell viability under setting [6] stood at 104. The relative cell viability reads like this: under setting [7], 106; under setting [8], 109.
Consider `CN1CCC(=C2c3ccccc3CC(=O)c3sccc32)CC1` [Ketotifen fumarate], for which the relative cell viability reads like this: under setting [1], 108; under setting [2], 103; under setting [3], 101; under setting [4], 113; under setting [5], 99.8; under setting [6], 100. The relative cell viability was 105 under setting [7] and 106 under setting [8].
As to `CC(C)(C)CC(C)(C)c1ccc(OCCOCC[N+](C)(C)Cc2ccccc2)cc1` [Benzethonium chloride], the relative cell viability runs as follows: under setting [1], 102; under setting [2], 94.7; under setting [3], 75.7; under setting [4], 17.6; under setting [5], 97.9; under setting [6], 93.1. Besides, the relative cell viability by setting is: under setting [7], 66.7; under setting [8], 18.
Take `C=C[C@]1(C)C[C@@H](OC(=O)CS[C@@H]2C[C@H]3CC[C@@H](C2)N3C)[C@]2(C)[C@H](C)CC[C@]3(CCC(=O)[C@H]32)[C@@H](C)[C@@H]1O` [Retapamulin]: the relative cell viability under setting [1] came to 104; the relative cell viability under setting [2] amounted to 104; the relative cell viability under setting [3] was found to be 105; the relative cell viability under setting [4] amounted to 108; the relative cell viability under setting [5] is 98.3; the relative cell viability under setting [6] was found to be 97.1. Moreover, the relative cell viability by setting is: under setting [7], 89.2; under setting [8], 81.7.
As to `NC(=O)CC[C@H](N)C(=O)O` [L-Glutamine], the relative cell viability by setting is: under setting [1], 98.4; under setting [2], 99.1; under setting [3], 103; under setting [4], 105; under setting [5], 102; under setting [6], 97.4. Also, the relative cell viability was found to be 114 under setting [7] and 113 under setting [8].
Turning to `CCC[C@@H]1C[C@@H](C(=O)N[C@@H]([C@H]2O[C@H](SC)[C@H](O)[C@@H](O)[C@H]2O)[C@H](C)Cl)N(C)C1` [Clindamycin hydrochloride], the relative cell viability under setting [1] was determined as 98.5; the relative cell viability under setting [2] was 93.8; the relative cell viability under setting [3] worked out at 91.3; the relative cell viability under setting [4] amounted to 102; the relative cell viability under setting [5] was 102; the relative cell viability under setting [6] turned out to be 98. In addition, the relative cell viability reads like this: under setting [7], 100; under setting [8], 86.2.

Values taken from the supplement of paper PMC8371130.
